Our source for the residual activity values is ChEMBL document CHEMBL2218924, “A broad activity screen in support of a chemogenomic map for kinase signalling research and drug discovery” (Biochem J, 2013).

SMILES strings stand for the structures.

Test [1] deals with T1, Serine/threonine-protein kinase TBK1 (Homo sapiens) (UniProt Q9UHD2).
T1 sequence (whole entry): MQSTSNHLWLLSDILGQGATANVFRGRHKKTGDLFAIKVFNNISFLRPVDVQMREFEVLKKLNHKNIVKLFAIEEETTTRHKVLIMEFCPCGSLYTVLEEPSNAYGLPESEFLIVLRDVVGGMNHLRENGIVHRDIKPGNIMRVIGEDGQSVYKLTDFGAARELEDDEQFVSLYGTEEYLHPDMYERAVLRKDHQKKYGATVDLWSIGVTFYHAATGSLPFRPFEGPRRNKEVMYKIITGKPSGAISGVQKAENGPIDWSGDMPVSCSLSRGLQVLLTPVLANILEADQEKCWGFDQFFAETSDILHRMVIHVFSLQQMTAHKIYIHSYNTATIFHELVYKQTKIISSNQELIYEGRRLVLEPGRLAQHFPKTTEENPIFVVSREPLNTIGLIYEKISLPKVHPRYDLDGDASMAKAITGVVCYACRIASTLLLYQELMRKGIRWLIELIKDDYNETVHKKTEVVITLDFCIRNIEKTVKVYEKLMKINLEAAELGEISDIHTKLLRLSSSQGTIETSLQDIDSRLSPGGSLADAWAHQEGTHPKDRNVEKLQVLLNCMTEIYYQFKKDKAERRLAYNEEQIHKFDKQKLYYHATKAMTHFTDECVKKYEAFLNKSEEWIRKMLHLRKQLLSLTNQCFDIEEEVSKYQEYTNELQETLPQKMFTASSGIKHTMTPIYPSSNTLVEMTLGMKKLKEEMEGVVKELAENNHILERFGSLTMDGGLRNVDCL
As to conditions: at 10 µM.

For test [2], the target named is T2, TGF-beta receptor type-1 (Homo sapiens) (UniProt P36897).
T2 sequence (whole entry): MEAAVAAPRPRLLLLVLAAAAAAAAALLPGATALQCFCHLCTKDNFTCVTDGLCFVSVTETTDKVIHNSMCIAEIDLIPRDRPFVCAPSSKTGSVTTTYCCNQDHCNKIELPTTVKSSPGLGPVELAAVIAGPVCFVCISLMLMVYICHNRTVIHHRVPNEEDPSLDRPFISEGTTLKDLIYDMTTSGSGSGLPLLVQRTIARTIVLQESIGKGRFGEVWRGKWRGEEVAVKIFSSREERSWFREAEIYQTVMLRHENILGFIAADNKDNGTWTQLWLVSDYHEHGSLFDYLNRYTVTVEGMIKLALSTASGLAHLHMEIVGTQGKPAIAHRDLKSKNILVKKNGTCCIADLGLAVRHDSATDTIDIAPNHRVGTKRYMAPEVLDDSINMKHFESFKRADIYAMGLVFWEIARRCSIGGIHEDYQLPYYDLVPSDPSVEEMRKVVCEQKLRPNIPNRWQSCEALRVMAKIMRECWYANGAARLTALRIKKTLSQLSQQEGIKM
As to conditions: at 1 µM.

Test [3] addresses T2, TGF-beta receptor type-1 (Homo sapiens). Particulars: at 10 µM.
The target of test [4] is Insulin-like growth factor 1 receptor (Homo sapiens) (UniProt P08069). Particulars: at 1 µM.
The target is the same in test [5]. As to conditions: at 10 µM.
Test [6] deals with T3, Inhibitor of nuclear factor kappa-B kinase subunit alpha (Homo sapiens) (UniProt O15111).
T3 sequence (whole entry): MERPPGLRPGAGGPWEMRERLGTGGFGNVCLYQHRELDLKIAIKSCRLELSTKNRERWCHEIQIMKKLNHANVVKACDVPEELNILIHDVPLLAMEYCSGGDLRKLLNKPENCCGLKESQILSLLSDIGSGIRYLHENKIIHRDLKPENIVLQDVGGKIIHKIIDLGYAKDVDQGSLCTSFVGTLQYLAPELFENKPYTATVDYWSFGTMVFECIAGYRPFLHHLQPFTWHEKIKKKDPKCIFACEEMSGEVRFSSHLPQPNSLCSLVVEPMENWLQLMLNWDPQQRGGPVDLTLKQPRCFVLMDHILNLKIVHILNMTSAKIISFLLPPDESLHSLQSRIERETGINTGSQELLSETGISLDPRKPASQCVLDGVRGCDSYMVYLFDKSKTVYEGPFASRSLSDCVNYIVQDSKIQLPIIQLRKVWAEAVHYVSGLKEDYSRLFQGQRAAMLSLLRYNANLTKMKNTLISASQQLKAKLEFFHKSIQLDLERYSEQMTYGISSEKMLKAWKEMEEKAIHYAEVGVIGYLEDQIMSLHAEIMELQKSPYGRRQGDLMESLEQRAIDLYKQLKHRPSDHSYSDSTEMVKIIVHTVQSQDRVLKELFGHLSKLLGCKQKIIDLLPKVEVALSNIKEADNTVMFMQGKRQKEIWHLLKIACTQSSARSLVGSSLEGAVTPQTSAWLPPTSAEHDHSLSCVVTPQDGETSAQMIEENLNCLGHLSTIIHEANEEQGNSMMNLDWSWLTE
Particulars: at 1 µM.

In test [7] the target is T3, Inhibitor of nuclear factor kappa-B kinase subunit alpha (Homo sapiens). As to conditions: at 10 µM.
Test [8] deals with T4, Inhibitor of nuclear factor kappa-B kinase subunit beta (Homo sapiens) (UniProt O14920).
T4 sequence (whole entry): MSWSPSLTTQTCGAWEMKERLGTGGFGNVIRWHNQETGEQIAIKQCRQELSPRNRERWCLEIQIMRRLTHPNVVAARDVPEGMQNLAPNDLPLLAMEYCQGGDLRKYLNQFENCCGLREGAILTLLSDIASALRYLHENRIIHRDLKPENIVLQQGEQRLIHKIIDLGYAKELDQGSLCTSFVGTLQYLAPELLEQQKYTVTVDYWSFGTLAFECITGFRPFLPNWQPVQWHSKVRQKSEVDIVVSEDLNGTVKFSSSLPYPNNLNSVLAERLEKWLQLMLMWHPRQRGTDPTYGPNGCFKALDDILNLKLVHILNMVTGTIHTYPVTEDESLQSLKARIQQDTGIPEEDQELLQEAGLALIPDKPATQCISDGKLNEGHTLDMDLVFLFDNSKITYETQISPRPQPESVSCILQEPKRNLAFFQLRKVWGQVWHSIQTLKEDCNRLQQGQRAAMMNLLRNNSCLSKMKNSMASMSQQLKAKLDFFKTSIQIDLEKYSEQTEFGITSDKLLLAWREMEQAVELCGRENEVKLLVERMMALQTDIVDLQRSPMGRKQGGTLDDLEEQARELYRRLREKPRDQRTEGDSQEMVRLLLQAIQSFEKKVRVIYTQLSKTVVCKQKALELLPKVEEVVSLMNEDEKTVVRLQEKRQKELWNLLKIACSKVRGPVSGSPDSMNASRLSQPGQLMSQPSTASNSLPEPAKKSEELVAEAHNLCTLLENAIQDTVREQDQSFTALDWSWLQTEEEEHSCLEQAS
As to conditions: at 1 µM.

For test [9], the target named is T4, Inhibitor of nuclear factor kappa-B kinase subunit beta (Homo sapiens). Particulars: at 10 µM.
Test [10] has as its target Insulin receptor (Homo sapiens) (UniProt P06213). As to conditions: at 1 µM.

Sequence of Insulin-like growth factor 1 receptor (Homo sapiens) (P08069 31-736 limits assumed): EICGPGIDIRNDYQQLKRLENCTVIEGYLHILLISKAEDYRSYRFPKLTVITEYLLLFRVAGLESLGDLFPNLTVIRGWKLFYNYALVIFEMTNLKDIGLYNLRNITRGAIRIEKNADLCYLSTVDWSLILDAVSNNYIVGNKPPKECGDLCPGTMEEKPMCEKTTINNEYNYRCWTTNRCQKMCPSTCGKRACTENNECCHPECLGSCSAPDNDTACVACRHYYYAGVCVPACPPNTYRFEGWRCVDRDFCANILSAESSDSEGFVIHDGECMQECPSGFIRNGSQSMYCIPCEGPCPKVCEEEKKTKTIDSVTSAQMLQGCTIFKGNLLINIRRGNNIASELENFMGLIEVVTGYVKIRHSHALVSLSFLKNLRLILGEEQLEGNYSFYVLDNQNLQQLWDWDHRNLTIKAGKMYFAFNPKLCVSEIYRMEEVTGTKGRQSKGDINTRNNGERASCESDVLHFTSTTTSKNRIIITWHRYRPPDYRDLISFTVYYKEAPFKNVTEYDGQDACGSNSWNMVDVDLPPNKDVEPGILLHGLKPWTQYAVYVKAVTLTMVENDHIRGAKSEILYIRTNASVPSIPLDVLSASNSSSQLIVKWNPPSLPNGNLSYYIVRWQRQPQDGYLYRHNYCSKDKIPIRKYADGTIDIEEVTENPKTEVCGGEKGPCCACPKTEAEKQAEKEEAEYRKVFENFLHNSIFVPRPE
Sequence of Insulin-like growth factor 1 receptor (Homo sapiens) (P08069 741-1367 limits assumed): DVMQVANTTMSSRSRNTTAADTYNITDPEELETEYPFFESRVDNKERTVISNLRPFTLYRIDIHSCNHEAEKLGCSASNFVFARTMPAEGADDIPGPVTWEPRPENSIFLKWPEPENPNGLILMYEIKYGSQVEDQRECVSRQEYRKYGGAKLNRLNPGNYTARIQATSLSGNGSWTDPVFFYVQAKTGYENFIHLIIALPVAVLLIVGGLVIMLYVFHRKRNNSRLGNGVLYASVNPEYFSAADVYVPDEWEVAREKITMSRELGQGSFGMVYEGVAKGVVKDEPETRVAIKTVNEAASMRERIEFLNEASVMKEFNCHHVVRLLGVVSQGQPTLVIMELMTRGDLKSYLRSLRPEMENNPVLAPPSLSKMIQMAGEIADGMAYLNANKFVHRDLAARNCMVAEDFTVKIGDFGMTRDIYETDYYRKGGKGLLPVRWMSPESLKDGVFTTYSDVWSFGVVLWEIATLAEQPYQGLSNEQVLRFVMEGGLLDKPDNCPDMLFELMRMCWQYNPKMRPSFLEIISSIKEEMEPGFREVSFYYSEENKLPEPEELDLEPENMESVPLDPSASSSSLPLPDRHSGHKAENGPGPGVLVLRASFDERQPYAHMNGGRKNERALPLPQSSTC
Sequence of Insulin receptor (Homo sapiens) (P06213 28-758 limits assumed): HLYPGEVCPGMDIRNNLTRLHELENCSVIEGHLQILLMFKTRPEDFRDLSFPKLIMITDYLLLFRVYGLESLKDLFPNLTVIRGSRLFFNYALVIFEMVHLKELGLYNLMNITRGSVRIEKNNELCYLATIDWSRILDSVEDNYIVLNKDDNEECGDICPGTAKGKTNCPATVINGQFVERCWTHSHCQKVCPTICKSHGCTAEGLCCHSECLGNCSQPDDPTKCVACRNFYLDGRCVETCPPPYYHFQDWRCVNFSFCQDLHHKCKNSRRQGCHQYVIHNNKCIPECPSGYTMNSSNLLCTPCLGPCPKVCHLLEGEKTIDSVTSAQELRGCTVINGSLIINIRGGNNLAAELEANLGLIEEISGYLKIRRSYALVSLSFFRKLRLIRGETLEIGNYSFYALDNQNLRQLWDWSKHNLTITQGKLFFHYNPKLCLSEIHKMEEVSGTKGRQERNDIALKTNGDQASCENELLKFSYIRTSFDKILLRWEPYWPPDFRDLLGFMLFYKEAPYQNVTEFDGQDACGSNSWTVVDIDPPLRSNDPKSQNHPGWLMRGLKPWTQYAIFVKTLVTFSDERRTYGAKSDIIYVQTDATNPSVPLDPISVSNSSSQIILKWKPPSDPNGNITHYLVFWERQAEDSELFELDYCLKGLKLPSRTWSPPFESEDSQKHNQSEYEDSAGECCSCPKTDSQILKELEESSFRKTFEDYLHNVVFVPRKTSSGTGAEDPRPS
Sequence of Insulin receptor (Homo sapiens) (P06213 763-1382 limits assumed): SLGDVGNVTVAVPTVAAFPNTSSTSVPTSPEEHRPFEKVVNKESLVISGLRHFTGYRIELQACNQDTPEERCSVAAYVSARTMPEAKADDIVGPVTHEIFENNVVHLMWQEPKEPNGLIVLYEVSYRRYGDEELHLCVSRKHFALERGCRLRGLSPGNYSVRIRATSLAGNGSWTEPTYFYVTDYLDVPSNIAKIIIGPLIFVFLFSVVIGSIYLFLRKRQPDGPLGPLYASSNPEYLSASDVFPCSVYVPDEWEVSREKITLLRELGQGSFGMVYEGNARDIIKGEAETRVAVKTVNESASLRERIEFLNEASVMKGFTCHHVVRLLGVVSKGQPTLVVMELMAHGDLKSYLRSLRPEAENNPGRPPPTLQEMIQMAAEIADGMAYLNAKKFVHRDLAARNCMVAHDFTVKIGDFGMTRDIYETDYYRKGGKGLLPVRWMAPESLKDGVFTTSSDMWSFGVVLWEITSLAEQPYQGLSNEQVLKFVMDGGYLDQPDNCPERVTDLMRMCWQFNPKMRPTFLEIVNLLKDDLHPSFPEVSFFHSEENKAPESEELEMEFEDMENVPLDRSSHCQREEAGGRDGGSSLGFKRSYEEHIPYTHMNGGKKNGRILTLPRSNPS

`Cc1ccc(S(=O)(=O)/C=C/C#N)cc1`: the residual activity in test [1] came to 81%; in test [2], 98%; in test [3], 81%; in test [4], 88%; in [5] it was 98%; in test [6], 100%. Besides, the residual activity in test [7] is 100%; in [8], 108%; in test [9], 107%; in [10], 94%.

In general, residual activity refers to the signal under treatment as a percentage of the control signal.
